Data reported in PubChem BioAssay AID2284153 (EPA ToxCast).
The source made the active and inactive calls. Rule for the calls: active = hit-call score of the fitted dose curve at least 0.9, where 1 is the maximum; inactive = score below 0.9.

Molecular target: Muscarinic acetylcholine receptor M1 (Homo sapiens) (UniProt P11229)
Assay: ERF_FR_GPCR_hCHRM1: Eurofins (ERF) G Protein-Coupled Receptor (GPCR) Radioligand Binding LeadHunter Assay for human Muscarinic Acetylcholine Receptor M1 Antagonism, conducted at France lab site
Procedure: ERF_FR_GPCR_hCHRM1 is a biochemical, single-readout assay that uses extracted gene-proteins in a cell-free assay. Measurements were taken 1 hour after chemical dosing in a 96-well plate. See M1 Human Acetylcholine (Muscarinic) GPCR Binding (Antagonist Radioligand) Assay, Cerep.ERF_FR_GPCR_hCHRM1 is an assay component calculated from the ERF_FR_GPCR_hCHRM1 assay. It is designed to measure radioligand binding using a type of binding reporter as detected by scintillation counting with radiometry technology.Data from the assay component ERF_FR_GPCR_hCHRM1 was analyzed at the assay endpoint, ERF_FR_GPCR_hCHRM1, in the positive analysis fitting direction relative to DMSO as the negative control and baseline of activity. Using a type of binding reporter, loss-of-signal activity can be used to understand changes in binding as they relate to gene CHRM1. To generalize the intended target to other relatable targets, this assay endpoint is annotated to the gpcr intended target family, where the subfamily is acetylcholine (Muscarinic).
Human cells are incubated for 60 minutes at room temprature with [3H]pirenzepine ligand (2 nM) and pirenzepine as control inhibitor.Test Sample Requirements: Minimum for 1) Screen: 60 ul of 10 mM stock -OR- 1 mg (pre-weighed) for 10 uM final testing. 2) Dose Response: 90 ul of 10 mM stock -OR- 1 mg (pre-weighed) for a top concentration at 10 uM.

Sequence of Muscarinic acetylcholine receptor M1 (Homo sapiens) (P11229 whole entry, looked up): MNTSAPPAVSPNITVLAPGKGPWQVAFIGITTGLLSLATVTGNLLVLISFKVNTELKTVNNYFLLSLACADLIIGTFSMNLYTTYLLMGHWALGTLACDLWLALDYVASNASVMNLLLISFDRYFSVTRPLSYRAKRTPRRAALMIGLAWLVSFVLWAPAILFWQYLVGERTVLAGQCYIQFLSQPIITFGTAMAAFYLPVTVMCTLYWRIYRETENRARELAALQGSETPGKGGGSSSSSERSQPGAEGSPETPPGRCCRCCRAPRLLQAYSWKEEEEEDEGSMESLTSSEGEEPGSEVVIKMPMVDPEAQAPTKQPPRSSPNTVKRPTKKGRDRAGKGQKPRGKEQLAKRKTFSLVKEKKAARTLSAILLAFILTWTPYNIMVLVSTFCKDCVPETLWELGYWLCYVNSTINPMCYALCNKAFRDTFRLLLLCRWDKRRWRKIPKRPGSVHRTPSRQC

SMILES | AC50
O=C(/C=C/c1ccc(O)cc1)CC(=O)/C=C/c1ccc(O)cc1 | 5 µM (active)
